Data on 1 sequence can be found in paper PMC7862700, “An all-to-all approach to the identification of sequence-specific readers for epigenetic DNA modifications on cytosine”.

Test in all cases: DAPPL (digital affinity profiling via proximity ligation, sequencing); 10 mM Tris-HCl pH 7.5, 50 mM NaCl, 1 mM DTT, 4% glycerol, room temperature, 30 min; GST-TFs on glutathione beads, 16-mer random dsDNA library, 0.1% formaldehyde crosslink after washing; high values mean tight binding
Experiment [1] has as its target T1, FEV (Homo sapiens, UniProt Q99581 1-238).
T1 sequence: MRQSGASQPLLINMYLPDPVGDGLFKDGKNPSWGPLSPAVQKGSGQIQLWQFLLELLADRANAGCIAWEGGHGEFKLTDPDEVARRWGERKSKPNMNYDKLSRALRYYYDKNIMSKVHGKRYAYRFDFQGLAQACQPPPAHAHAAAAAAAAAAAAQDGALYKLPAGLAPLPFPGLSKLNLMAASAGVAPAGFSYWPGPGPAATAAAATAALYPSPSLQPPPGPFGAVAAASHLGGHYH
Conditions: protein: recombinant; tags: N-terminal GST; dsDNA, one strand shown. Put shortly: (§1)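 In yeast, human transcription factors were expressed with a GST fusion, then pulled down on glutathione beads and given DNA barcodes. Pooled with a tag-only sample, they were exposed to 200 nmole of a 16-mer random double-stranded DNA library (Tris/NaCl/DTT/glycerol buffer, room temperature, 30 min), washed, crosslinked with 0.1% formaldehyde, proximity-ligated using BsaI/T4 ligase for 1 h at 37 °C, PCR-amplified and read on an Illumina NextSeq500. Each hexamer's frequency of reads for a factor, divided by the matching frequency for the tag-only sample, gives the binding signal.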

Experiment [2] concerns the target ETV5 (Homo sapiens, UniProt P41161 1-510). Conditions: protein: recombinant; tags: N-terminal GST; dsDNA, one strand shown. Put shortly:
as §1

The target of experiment [3] is HSF1 (Homo sapiens, UniProt Q00613 1-529). The settings on record: protein: recombinant; tags: N-terminal GST; chain copies: 3; dsDNA, one strand shown. Put shortly: as §1
For experiment [4], the target named is T2, SPIC (Homo sapiens, UniProt Q8N5J4 1-248).
T2 sequence: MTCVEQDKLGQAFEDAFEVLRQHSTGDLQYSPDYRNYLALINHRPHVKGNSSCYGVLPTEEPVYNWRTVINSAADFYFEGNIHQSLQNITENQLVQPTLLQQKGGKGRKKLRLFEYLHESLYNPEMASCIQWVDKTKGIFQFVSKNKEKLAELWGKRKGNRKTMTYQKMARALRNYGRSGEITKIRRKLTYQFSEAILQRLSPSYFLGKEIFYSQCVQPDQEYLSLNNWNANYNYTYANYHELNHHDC
The settings on record: protein: recombinant; tags: N-terminal GST; dsDNA, one strand shown. Put shortly:
as §1

Experiment [5] concerns the target ELF4 (Homo sapiens, UniProt Q99607 1-663). Conditions: protein: recombinant; tags: N-terminal GST; dsDNA, one strand shown. In a few lines: as §1
Experiment [6] deals with T3, ELK4 (Homo sapiens, UniProt P28324-2 1-405).
T3 sequence: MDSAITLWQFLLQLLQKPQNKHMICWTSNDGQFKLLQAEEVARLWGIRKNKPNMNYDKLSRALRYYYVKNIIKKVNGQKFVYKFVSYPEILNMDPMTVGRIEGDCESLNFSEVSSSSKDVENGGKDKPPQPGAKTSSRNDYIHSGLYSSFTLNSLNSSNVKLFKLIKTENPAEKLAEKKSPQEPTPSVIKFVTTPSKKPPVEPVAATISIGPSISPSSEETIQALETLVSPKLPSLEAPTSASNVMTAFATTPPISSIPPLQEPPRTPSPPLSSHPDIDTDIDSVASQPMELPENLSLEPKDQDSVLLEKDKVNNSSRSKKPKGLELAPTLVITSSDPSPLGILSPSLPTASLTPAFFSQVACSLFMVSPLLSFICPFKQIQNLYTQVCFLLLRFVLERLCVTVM
Conditions: protein: recombinant; tags: N-terminal GST; dsDNA, one strand shown. In a few lines:
as §1

The target in experiment [7] is T4, ETV2 (Homo sapiens, UniProt O00321 1-342).
T4 sequence: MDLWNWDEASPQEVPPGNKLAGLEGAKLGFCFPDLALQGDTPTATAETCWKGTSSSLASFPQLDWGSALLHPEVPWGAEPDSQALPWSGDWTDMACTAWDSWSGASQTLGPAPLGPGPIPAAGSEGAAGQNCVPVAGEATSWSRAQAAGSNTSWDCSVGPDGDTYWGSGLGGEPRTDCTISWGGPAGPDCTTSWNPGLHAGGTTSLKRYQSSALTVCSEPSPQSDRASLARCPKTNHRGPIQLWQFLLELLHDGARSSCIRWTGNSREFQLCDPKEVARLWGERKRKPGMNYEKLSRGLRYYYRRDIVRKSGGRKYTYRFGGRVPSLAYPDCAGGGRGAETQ
The settings on record: protein: recombinant; tags: N-terminal GST; dsDNA, one strand shown. Put shortly:
as §1

For experiment [8], the target named is T5, ELF3 (Homo sapiens, UniProt P78545 1-371).
T5 sequence: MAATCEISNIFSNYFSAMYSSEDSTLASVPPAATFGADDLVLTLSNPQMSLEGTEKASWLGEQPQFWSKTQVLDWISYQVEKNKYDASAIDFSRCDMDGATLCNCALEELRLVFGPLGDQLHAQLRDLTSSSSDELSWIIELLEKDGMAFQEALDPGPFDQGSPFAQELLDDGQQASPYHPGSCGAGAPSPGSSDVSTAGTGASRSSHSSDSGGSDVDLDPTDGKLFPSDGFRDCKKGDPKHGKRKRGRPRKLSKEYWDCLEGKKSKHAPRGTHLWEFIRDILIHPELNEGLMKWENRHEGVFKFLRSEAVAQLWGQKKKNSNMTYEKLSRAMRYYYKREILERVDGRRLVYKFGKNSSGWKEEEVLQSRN
Conditions: protein: recombinant; tags: N-terminal GST; dsDNA, one strand shown. In a few lines: as §1

For experiment [9], the target named is CRX (Homo sapiens, UniProt O43186 1-299). Conditions: protein: recombinant; tags: N-terminal GST; dsDNA, one strand shown. In a few lines: as §1
The target in experiment [10] is ETV1 (Homo sapiens, UniProt P50549 1-477). Conditions: protein: recombinant; tags: N-terminal GST; dsDNA, one strand shown. Put shortly: as §1
Experiment [11] deals with T6, ERF (Homo sapiens, UniProt P50548 1-548).
T6 sequence: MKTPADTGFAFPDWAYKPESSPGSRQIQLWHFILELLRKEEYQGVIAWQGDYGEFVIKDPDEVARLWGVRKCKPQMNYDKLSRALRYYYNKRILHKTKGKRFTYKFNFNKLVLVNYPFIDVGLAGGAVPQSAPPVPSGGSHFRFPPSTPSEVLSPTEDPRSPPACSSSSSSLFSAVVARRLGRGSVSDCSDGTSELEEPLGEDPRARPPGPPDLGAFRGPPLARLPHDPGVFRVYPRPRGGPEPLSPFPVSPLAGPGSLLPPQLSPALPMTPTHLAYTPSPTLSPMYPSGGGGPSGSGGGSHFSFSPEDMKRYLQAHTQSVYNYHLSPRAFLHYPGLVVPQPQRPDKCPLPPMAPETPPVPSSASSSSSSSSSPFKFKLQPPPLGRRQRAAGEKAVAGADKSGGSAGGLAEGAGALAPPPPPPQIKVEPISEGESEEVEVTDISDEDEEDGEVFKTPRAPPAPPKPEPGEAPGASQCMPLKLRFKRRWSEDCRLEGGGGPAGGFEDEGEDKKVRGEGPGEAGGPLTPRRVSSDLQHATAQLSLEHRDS
Conditions: protein: recombinant; tags: N-terminal GST; dsDNA, one strand shown. In a few lines: as §1

The target of experiment [12] is T7, ETV3L (Homo sapiens, UniProt Q6ZN32 1-361).
T7 sequence: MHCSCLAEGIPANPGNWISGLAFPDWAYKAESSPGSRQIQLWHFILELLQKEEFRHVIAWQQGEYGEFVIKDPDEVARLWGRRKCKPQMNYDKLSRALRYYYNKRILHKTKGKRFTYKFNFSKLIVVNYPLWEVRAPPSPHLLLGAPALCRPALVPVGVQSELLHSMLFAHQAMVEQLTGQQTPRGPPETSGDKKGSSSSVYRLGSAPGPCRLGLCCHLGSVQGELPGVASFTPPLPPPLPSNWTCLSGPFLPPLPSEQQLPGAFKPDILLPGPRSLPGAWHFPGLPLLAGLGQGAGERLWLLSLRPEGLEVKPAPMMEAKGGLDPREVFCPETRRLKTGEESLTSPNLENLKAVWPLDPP
The settings on record: protein: recombinant; tags: N-terminal GST; dsDNA, one strand shown. Put shortly: as §1

Experiment [13] addresses T8, ETS2 (Homo sapiens, UniProt P15036 1-469).
T8 sequence: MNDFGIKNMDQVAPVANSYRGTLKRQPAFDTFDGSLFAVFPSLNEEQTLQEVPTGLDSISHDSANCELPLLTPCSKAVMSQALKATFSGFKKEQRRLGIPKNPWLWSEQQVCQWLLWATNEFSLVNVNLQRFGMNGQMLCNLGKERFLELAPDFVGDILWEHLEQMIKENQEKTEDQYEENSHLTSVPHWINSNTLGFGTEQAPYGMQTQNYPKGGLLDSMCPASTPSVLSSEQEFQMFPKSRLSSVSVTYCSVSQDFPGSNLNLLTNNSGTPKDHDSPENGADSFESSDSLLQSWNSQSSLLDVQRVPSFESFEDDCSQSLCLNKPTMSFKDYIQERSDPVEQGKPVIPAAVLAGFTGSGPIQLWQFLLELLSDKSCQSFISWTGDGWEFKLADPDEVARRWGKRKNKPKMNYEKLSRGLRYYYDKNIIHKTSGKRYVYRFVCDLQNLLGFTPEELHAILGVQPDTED
The settings on record: protein: recombinant; tags: N-terminal GST; dsDNA, one strand shown. In a few lines: as §1

Experiment [14] deals with T9, SPDEF (Homo sapiens, UniProt O95238 1-335).
T9 sequence: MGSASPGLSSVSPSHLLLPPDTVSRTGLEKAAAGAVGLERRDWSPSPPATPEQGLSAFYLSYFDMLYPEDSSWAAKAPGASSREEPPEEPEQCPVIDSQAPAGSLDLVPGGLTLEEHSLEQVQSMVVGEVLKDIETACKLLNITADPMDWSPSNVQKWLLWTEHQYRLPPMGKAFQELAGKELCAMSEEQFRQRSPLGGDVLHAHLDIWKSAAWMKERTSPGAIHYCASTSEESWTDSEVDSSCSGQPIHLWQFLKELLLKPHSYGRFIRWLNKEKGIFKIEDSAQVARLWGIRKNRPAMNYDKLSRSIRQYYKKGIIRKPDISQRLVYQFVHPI
The settings on record: protein: recombinant; tags: N-terminal GST; dsDNA, one strand shown. Put shortly: as §1

Experiment [15] concerns the target T10, ETV7 (Homo sapiens, UniProt Q9Y603 1-341).
T10 sequence: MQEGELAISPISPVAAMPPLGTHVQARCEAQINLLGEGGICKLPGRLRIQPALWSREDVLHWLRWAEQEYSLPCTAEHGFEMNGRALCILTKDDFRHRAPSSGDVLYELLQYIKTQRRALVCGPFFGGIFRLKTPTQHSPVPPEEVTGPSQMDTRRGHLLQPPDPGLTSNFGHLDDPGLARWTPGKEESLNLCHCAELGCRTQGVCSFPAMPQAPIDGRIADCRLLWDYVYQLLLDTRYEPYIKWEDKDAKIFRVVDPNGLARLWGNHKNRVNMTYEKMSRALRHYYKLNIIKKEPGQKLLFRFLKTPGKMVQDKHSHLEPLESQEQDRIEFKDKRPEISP
The settings on record: protein: recombinant; tags: N-terminal GST; dsDNA, one strand shown. In a few lines: as §1

The target in experiment [16] is T11, ELF5 (Homo sapiens, UniProt Q9UKW6-2 1-255).
T11 sequence: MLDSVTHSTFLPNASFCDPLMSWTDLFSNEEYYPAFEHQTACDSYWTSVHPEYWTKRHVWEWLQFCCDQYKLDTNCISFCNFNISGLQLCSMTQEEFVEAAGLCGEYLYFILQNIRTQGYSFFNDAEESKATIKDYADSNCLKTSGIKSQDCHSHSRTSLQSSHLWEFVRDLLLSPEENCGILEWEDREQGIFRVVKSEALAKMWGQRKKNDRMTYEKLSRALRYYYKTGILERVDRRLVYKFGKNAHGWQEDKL
Conditions: protein: recombinant; tags: N-terminal GST; dsDNA, one strand shown. In a few lines:
as §1

Experiment [17] addresses T12, ETV3 (Homo sapiens, UniProt P41162-2 1-143).
T12 sequence: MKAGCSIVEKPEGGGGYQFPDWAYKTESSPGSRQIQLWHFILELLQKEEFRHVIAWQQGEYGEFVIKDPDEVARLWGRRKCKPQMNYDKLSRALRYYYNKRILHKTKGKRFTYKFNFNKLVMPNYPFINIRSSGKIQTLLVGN
Conditions: protein: recombinant; tags: N-terminal GST; dsDNA, one strand shown. Put shortly: as §1

Experiment [18] concerns the target ETV6 (Homo sapiens, UniProt P41212 1-452). The settings on record: protein: recombinant; tags: N-terminal GST; dsDNA, one strand shown. Put shortly: as §1

Chain of HSF1 (Q00613 whole entry): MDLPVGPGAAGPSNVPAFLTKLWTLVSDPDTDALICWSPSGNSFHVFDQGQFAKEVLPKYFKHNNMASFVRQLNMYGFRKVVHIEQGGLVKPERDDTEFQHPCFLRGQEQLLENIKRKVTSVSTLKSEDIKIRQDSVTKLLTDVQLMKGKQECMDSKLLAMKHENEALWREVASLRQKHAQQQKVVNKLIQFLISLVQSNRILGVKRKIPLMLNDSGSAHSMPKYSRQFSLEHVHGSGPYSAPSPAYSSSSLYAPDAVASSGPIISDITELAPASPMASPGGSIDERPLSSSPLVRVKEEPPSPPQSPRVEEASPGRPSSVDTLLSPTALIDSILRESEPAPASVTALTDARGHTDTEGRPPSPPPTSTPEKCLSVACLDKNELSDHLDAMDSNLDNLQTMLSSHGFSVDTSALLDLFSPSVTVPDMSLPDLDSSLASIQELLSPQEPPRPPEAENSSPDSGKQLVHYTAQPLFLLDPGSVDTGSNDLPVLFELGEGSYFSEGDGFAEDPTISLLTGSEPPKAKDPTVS
Chain of ELF4 (Q99607 whole entry): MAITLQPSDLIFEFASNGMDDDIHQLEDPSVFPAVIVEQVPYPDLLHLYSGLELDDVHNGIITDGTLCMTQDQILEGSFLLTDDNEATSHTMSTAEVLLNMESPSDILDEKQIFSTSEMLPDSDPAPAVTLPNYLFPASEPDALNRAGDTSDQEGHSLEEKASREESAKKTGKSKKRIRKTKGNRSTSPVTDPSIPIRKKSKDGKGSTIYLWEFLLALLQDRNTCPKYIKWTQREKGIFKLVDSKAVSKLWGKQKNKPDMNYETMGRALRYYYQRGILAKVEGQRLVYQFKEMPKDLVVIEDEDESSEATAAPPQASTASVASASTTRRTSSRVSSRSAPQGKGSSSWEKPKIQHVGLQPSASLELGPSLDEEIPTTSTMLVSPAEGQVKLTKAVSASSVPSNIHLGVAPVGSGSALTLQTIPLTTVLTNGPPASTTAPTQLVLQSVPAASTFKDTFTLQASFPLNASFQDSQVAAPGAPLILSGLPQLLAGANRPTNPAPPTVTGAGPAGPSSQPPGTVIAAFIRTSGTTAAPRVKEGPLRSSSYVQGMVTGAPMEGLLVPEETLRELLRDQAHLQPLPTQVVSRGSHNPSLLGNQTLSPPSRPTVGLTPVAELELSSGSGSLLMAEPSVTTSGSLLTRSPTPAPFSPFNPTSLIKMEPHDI
Chain of CRX (O43186 whole entry): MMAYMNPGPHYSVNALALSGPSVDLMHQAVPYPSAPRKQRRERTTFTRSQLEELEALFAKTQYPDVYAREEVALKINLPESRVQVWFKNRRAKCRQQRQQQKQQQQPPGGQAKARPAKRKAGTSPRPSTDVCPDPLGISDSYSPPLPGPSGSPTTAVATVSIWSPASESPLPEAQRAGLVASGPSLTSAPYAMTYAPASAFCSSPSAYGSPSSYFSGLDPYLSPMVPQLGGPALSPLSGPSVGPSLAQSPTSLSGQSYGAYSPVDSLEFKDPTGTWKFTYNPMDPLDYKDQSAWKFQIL
Chain of ETV1 (P50549 whole entry): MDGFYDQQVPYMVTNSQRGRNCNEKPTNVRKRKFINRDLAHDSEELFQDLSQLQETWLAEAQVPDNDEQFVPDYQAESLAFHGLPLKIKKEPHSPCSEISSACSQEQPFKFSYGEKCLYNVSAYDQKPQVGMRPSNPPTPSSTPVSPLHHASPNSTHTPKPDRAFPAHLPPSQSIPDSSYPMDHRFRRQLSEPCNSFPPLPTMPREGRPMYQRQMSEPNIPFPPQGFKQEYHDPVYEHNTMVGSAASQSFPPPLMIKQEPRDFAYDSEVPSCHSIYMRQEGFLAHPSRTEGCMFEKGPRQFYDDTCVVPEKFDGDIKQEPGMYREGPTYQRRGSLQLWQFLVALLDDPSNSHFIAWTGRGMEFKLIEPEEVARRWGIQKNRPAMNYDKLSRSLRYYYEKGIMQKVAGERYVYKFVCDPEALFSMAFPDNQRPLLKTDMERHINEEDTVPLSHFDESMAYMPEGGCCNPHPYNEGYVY
Chain of ETV6 (P41212 whole entry): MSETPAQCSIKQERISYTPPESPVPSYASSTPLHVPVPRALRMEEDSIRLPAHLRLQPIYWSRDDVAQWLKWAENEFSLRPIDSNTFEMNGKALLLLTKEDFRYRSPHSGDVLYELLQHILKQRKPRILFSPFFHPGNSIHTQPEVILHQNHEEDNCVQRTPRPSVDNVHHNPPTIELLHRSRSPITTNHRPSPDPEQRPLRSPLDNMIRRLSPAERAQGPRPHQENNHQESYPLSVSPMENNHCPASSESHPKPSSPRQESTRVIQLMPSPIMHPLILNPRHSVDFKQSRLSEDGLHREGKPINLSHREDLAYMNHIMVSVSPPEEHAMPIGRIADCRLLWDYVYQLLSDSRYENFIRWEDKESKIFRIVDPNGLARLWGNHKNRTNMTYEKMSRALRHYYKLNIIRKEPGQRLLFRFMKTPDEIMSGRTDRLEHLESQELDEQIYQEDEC
Chain of ETV5 (P41161 whole entry): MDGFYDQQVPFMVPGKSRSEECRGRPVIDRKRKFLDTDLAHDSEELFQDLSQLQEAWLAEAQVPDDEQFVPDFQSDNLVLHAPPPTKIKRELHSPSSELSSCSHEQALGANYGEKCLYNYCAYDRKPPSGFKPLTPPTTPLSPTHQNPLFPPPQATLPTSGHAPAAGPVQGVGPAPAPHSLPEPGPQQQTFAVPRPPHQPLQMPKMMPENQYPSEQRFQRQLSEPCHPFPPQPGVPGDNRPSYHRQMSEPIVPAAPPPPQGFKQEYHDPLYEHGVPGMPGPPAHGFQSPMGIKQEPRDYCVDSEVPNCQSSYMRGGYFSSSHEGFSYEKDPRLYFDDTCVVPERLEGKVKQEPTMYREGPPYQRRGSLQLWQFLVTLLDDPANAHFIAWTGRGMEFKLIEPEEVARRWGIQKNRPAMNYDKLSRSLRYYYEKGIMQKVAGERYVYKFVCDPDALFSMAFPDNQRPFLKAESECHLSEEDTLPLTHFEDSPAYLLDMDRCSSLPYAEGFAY

As for GCTTAC, the binding signal in experiment [1] is 1.15 fold enrichment (6-mer frequency, TF over GST control); in experiment [2] it was 1.12 fold enrichment (6-mer frequency, TF over GST control); in experiment [3], 1.44 fold enrichment (6-mer frequency, TF over GST control); in experiment [4], 1.21 fold enrichment (6-mer frequency, TF over GST control); in [5], 1.1 fold enrichment (6-mer frequency, TF over GST control); in [6] it was 1.1 fold enrichment (6-mer frequency, TF over GST control). Further, the binding signal in experiment [7] is 1.22 fold enrichment (6-mer frequency, TF over GST control); in [8], 1.4 fold enrichment (6-mer frequency, TF over GST control); in experiment [9], 2.01 fold enrichment (6-mer frequency, TF over GST control); in [10], 1.22 fold enrichment (6-mer frequency, TF over GST control); in experiment [11] it was 1.13 fold enrichment (6-mer frequency, TF over GST control); in [12], 1.09 fold enrichment (6-mer frequency, TF over GST control). Further, the binding signal in [13] is 1.09 fold enrichment (6-mer frequency, TF over GST control); in [14] it was 1.23 fold enrichment (6-mer frequency, TF over GST control); in experiment [15] it was 1.03 fold enrichment (6-mer frequency, TF over GST control); in experiment [16], 1.14 fold enrichment (6-mer frequency, TF over GST control); in experiment [17] it was 1.23 fold enrichment (6-mer frequency, TF over GST control); in experiment [18], 1.03 fold enrichment (6-mer frequency, TF over GST control).
